Shown are actives, neighbours in structure and some others; about 12% of the full set was active somewhere.
L3MBTL1 inh = inhibitors of human L3MBTL1. AID 485360. 230,000 tested, 0.66% active. Q9Y468. AlphaScreen L3MBTL1–H3K9me1 peptide binding. Potency, µM (doses to about 57.1 µM), for the others: top-dose activity, negative = inhibition, hits mostly inhibitors; also: % is scaled to controls: 0 for no effect and ±100 for the full control effect; nearly all actives have a fitted effect of over 60% in size
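L3MBTL1 (50 nM) pre-complexed 30 min with biotinylated H3(1-15)K9me1 peptide (75 nM), then compounds added for 30 min at room temperature; AlphaScreen streptavidin donor/nickel chelate acceptor beads (10 ug/mL final) read after 30 min dark incubation.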
HP1b chromo inh = HP1-beta chromodomain-methylated histone interaction inhibition | P83916 | AlphaScreen HP1-beta / biotin-H3K9me3 peptide binding | Potency, µM (titrated, usually from 114 µM), without a hit: at the top dose activity change, negative = inhibition, hits mostly inhibitors | 390,000 tested, 0.56% active | AID 540317; also: nearly all actives have a fitted effect of over 70% in size
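Compound inhibition of the preformed complex between 50 nM HP1-beta and 50 nM biotinylated H3K9me3 peptide was read by AlphaScreen. Buffer was PBS pH 7.4 with 0.01% Tween-20. Incubations ran 30 min at room temperature, with 10 ug/mL donor/acceptor beads.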
BAZ2B inh = blocks human BAZ2B | Q9UIF8 | AlphaScreen BAZ2B-H3K14Ac peptide displacement | Potency, µM (highest dose often 114 µM), inactives show at the highest dose activity change, negative = inhibition, most hits filed as inhibitors | 360,000 tested, 4.4% active; also: % is scaled to controls: 0 for no effect and ±100 for the full control effect; nearly all actives have a fitted effect of over 60% in size
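AlphaScreen displacement of biotin-H3(5-23)K14Ac peptide (50 nM final) from BAZ2B (50 nM final) in PBS pH 7.4, 0.01% Tween-20; complex preformed 30 min RT, then compounds (top 110 uM) 30 min RT, beads 20 min dark.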
Sfp inh = Sfp phosphopantetheinyl transferase inhibition | Potency, µM, for the others: largest response in the series, negative = inhibition, hits mostly inhibitors | Biochemical Sfp PPTase activity, qHTS | 310,000 tested, 3.5% active;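 also: the enzyme is Sfp with the accession as filed and its product quenches rhodamine fluorescence; 0% = enzyme reaction without inhibitor and -100% = no enzyme wells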
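Sfp 15 nM + cpd, 15 min RT; start w/ rhodamine-CoA 5 uM, BHQ-2-YbbR 12.5 uM (final); 50 mM Hepes pH 7.6, 10 mM MgCl2, 0.01% NP-40, 0.01% BSA; read 525/598 nm at 0 and 30 min.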
G9a inh = blocks human histone lysine methyltransferase G9a; Q96KQ7; G9a H3K9 monomethylation, AlphaScreen, 2 h; Potency, µM (series often up to 102 µM), for inactives: at the top dose activity, negative = inhibition, usual class: inhibitors; 350,000 tested, 8.8% active; also: % is scaled to controls: 0 for no effect and ±100 for the full control effect; nearly all actives have a fitted effect of over 75% in size
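Step 1: enzyme (final 20 nM) with compound, 15 min RT. Step 2: substrate peptide 500 nM and SAM 20 uM, 2 h RT. Step 3: anti-H3K9me1 antibody and AlphaScreen beads, 10 min, then plate read.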
JMJD2A Tudor = blocks the human JMJD2A Tudor domain; 390,000 tested, 4.4% active; AlphaScreen JMJD2A-Tudor / H3K4me3 peptide binding; Potency, µM (top dose mostly 114 µM), without a hit: at the top dose activity change, negative = inhibition, usual class: inhibitors; O75164; also: % is scaled to controls: 0 for no effect and ±100 for the full control effect; nearly all actives have a fitted effect of over 50% in size
The depositor's hits bear a star; u = inconclusive; x = not tested or not shown; [ ] = remark or other dose. Calls follow the shape of the dose curve; as a rule, active = well fitted curve in the direction sought with a large enough effect; inconclusive = small, poorly fitted or top-dose-only effect, or another doubt; inactive = no such curve, though single readings can be large; an effect the other way counts as inactive or inconclusive. Potency is read from the fitted curve at half-maximal effect.

SMILES	L3MBTL1 inh	HP1b chromo inh	BAZ2B inh	Sfp inh	G9a inh	JMJD2A Tudor
CCCC(=O)Nc1ccc(C(=O)NNC(=O)c2ccccc2Br)cc1	2.3%	7.2%	9.7%[57.1 µM]	-27.9%	22.4µM*	-6.6%
CCCCc1nc2ccn(CC(=O)N(C)C)c(=O)c2n1Cc1ccc(-c2ccccc2-c2nn[nH]n2)cc1	x	x	x	50.1µM*	-8.9%[59 µM]	x
COc1cc(C2C(C(=O)c3cc4ccccc4o3)=C(O)C(=O)N2c2cc(C)on2)cc(OC)c1OC (stereo unspecified)	x	29.2%	-28.3%[57.1 µM]	-7.8%	44.7µM*	-16.8%
C=CCOC(=O)N[C@H](/C(C(=O)OC)=C(\C)NCc1ccccc1)c1ccc(Br)cc1	x	x	x	-9.6%	x	x
CC1(C)Cc2c(C#N)c(NCc3ccco3)nc(-c3ccco3)c2CO1	-9.9%[11.4 µM]	45.5%	-10.2%	3.55µM*	u	-13.8%
CCn1nnc2cc(C(=O)Nc3ccc(Br)cc3F)ccc21	x	35.7%	-1.1%	x	3.4%[59 µM]	-5.2%
CCOC(=O)N1CCN(C(=O)CSc2nnc(C3COc4ccccc4O3)o2)CC1 (stereo unspecified)	x	17.6%	-2.8%	9.9%	u	-9.2%
COC(=O)c1c(NS(=O)(=O)Cc2ccccc2)sc2c1CCCC2	x	-3.7%	u	-6.5%	u	-20.4%
CCc1cccc(NC(=O)CNC(=O)N2CC(=O)Nc3ccccc32)c1	x	19.9%	-15.0%	24.0%	7.9%[59 µM]	-22.1%
CN(C(=O)c1cccc(NC(=O)Cc2ccc(NC(=O)C3CCN(C(=O)C4CCCCC4)CC3)cc2)c1)C1CC1	x	36.1%	x	x	x	-13.0%
CC(=O)Nc1cccc(C(=O)Nc2cccc3ncccc23)c1	x	28.6%	0.6%	11.5%	44.7µM*	-6.0%
CCCCc1nn2c(=O)cc(COC(=O)C3CCCCC3)nc2s1	x	26.6%	0.7%	x	6.7%[59 µM]	-5.3%
Cc1cc(C(=O)Nc2ccccc2N2CCOCC2)ccc1[N+](=O)[O-]	-3.9%	-7.6%	-8.6%	5.2%	17.8%[59 µM]	-24.7%
COc1cc(C(=O)N(Cc2ccc(N(C)C)cc2)CC2CCCO2)cc(OC)c1OC (stereo unspecified)	x	4.6%	79.4µM*	x	u	-30.2%
O=C(NC(=S)NNC(=O)c1cc2ccccc2cc1O)c1ccco1	u	1.0%	6.6%	9.1%	x	44.7µM*
CCN1C(=O)[C@@H]2[C@H](C1=O)[C@@H]1C[C@H]3C(=O)N(CC)C(=O)[C@H]3[C@@H]3C1=C(C(=O)N1C(=O)O/C(=N\CC4CC4)[C@]31C)[C@@H]2C	x	x	x	16.7%	x	x
COc1cc(-c2csc(N3CCOCC3)n2)cc(OC)c1OC	4.5%	13.7%	u	u	56.2µM*	-23.6%
Cc1ccc(-c2nc3sc4c(N)ncnc4c3c3c2CCCC3)cc1	1.1%	23.7%	-20.5%	19.6%	-1.2%	-16.8%
O=C(NCC1CCN(Cc2cccc(F)c2)CC1)c1cc2ccc3cccnc3c2[nH]1	x	13.8%	5.3%[57.1 µM]	x	-39.6%[59 µM]	-4.5%
CN(C)CCNc1nc(-c2ccco2)c2c(c1C#N)CC(C)(C)OC2	7.9%	36.7%	2.5%	-1.0%	8.0%	0.8%
COc1ccc(OC)c(/C=C2\SC(=S)N(NS(=O)(=O)c3ccc(C)cc3)C2=O)c1	x	u	u	11.1%	5.3%[2.33 µM]	50.1µM*
COCCCn1c(=O)c2sccc2n(Cc2ccccc2C)c1=O	-1.4%	33.8%	-31.9%	0.1%	17.1%	1.3%
Cc1nnsc1C(=O)NNc1ccc(C(C)(C)C)cc1	0.5%	11.3%	-14.6%	-2.1%	1.78µM*	-21.4%
Cc1cccc(NC(=O)/C(=C\c2ccco2)NC(=O)c2cccs2)c1	2.8%	u	3.1%[57.1 µM]	56.2µM*	31.6µM*	89.1µM*
NC(C(=O)O)C1ON=C(Cl)C1O (stereo unspecified)	x	44.0%	x	x	x	79.4µM*
SMILES	L3MBTL1 inh	HP1b chromo inh	BAZ2B inh	Sfp inh	G9a inh	JMJD2A Tudor
Cc1ccccc1OCC(=O)Nc1ccccc1-c1ccccc1NC(=O)COc1ccccc1C	-4.1%	16.8%	-8.0%	3.8%	50.1µM*	-10.3%
O=C(c1cccc(C(=O)N2CCN(c3ccccc3F)CC2)c1)N1CCN(c2ccccc2F)CC1	x	14.1%	-26.2%	16.7%	-37.7%[12.7 µM]	-12.5%
O=C(Nc1ccc(Cl)c(NC(=O)c2cccs2)c1)c1ccco1	-5.1%	30.6%	-21.5%	12.3%	56.2µM*	-4.4%
COCCn1ccc2c(OCC(=O)Nc3cccc(NC(C)=O)c3)cccc2c1=O	-9.7%	5.9%	-29.9%	x	-17.5%	-11.0%
CCOc1cccc(C(=O)NC(=S)Nc2ccc(N3CCCC3)cc2)c1	-28.0%	14.1µM*	8.91µM*	u	u	u
COC(=O)c1ccc(N2CCC(c3cc(-c4ccc(OC)cc4)n[nH]3)CC2)c([N+](=O)[O-])c1	-18.0%	-19.0%	u	u	15.8µM*	u
COc1cccc(N2CCN(CC(=O)Nc3ccccc3C(=O)NCCc3ccccc3)CC2)c1	-5.6%	8.8%	u	x	-5.4%[2.33 µM]	-30.2%
CS(=O)(=O)N1CCN(c2ccc(NC(=O)C(c3ccccc3)c3ccccc3)cc2)CC1	-5.2%	0.9%	0.1%	15.2%	8.91µM*	-19.9%
Cc1ccc(S(=O)(=O)NC(=O)c2cc(C)n(-c3ccc(N(C)C)cc3)c2C)cc1	-12.1%	-2.5%	-34.9%	-18.6%	44.7µM*	-32.5%
CCC1CCCCN1C(=O)CSc1nc2c(cnn2-c2ccc(C)cc2)c(=O)[nH]1 (stereo unspecified)	-15.6%	26.6%	2.5%	1.8%	56.2µM*	-13.2%
O=C(O)C(CCCCN1C(=O)c2ccccc2C1=O)N1C(=O)c2ccccc2C1=O (stereo unspecified)	6.2%	46.3%	89.1µM*	-3.9%	u	-7.6%
O=C(Cc1cccs1)Nc1ccc(S(=O)(=O)Nc2ncccn2)cc1	u	-6.7%	56.2µM*	-3.0%	u	79.4µM*
Cc1cccc(-c2nc3ccccc3n3c(-c4ccccc4)c4c(=O)n(C)c(=O)n(C)c4c23)c1	x	35.8%	-11.6%	x	u	2.7%
CN1C(=O)/C(=C/c2cn(CC(=O)NCc3ccco3)c3ccccc23)NC1=S	-2.2%	x	u	7.08µM*	x	x
CN(C)c1ncc2nc(-c3cccs3)c(=O)n(CCC#N)c2n1	x	x	x	-0.4%	5.1%[0.501 µM]	x
O=C(NCc1ccco1)c1ccccc1SCC(=O)N1CCCC1	0.2%	5.4%	-3.5%	x	10.5%[2.33 µM]	-7.8%
COc1ccc(CN=CC2=C(O)CNC2=O)cc1	x	61.7%	-23.7%	20.7%	12.7%[12.7 µM]	4.5%
CCN1CCC(Nc2ccnc3cc(Cl)ccc23)CC1	-14.7%	24.2%	-10.1%	6.7%	31.6µM*	-6.1%
Cc1nn(C)c(C)c1CCNC(=O)Nc1cccc(Cl)c1C	x	35.9%	3.6%	x	29.0%[59 µM]	4.6%
COc1ccc(C2C(C(C)=O)=C(C)Nc3ncnn32)cc1 (stereo unspecified)	-4.6%	27.5%	5.1%	29.5%	4.2%	5.9%
COc1ccc(S(=O)(=O)N2CCCOC2CNC(=O)C(=O)NCCCN2CCOCC2)cc1 (stereo unspecified)	x	12.7%	6.4%	2.7%	x	-4.1%
COc1ccc(-n2c(=S)[nH]c3[nH]ncc3c2=O)cc1	5.0%	37.2%	u	50.1µM*	x	u

Screens from PubChem BioAssay.
